Measurements taken from PubChem BioAssay AID1851 (National Center for Advancing Translational Sciences (NCATS), 2009).
“And” between values parts separate entries of the source, which are not always exact repeats. Equal values may be shown once. About 4,000 (25%) of roughly 16,000 compounds were called active. Roughly 26% stayed inconclusive and do not appear here. The call rests on the fitted dose curve; in most records, active means well fitted curve in the direction sought with a large enough effect; inconclusive means small, poorly fitted or top-dose-only effect, or effect the other way; inactive means no such curve, though single readings can be large or run the other way. Only a sample is shown. A structure can be active in one record and inactive in another.

The compounds below were run against Cytochrome P450 2C9 (Homo sapiens) (UniProt P11712) (assay: Cytochrome panel assay with activity outcomes). Settings: recombinant CYP, pro-luciferin dealkylation, luminescence, p450-cyp2c9; series mostly up to 57.1 µM; activity, negative = inhibition: at the top concentration.
On the % scale 0 is the no-effect control and ±100 the full control effect.

Chain of Cytochrome P450 2C9 (Homo sapiens) (P11712 whole entry, looked up): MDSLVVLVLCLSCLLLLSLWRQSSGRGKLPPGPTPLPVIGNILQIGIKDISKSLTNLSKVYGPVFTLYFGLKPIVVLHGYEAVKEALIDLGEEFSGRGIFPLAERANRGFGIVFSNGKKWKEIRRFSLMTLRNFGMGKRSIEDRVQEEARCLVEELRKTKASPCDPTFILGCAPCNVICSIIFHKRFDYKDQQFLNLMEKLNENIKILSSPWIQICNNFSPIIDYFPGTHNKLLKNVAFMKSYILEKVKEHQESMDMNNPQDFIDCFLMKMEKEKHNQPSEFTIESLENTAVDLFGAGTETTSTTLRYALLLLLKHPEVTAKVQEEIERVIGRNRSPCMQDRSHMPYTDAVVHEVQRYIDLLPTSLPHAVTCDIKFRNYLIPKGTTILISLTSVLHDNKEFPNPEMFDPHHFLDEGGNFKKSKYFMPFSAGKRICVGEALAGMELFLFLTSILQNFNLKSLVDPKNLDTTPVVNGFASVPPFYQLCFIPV

| SMILES | activity, negative = inhibition | AC50 |
| --- | --- | --- |
| c1ccc(N2CCCC3(CCNCC3)C2)cc1 | -19.3% (inactive) |  |
| N#Cc1ccc(CN2CC[C@@]3(CCCN(C(=O)Oc4ccccc4)C3)C2)cc1 | -28.9% (inactive) |  |
| Cc1nc(-c2ccc(-c3ccc(C(=O)N4CCc5cc6c(cc54)C4(CCN(C)CC4)CO6)cc3)c(C)c2)no1 |  | inactive and 7.94 µM (active) |
| O=C(NCP(=O)(O)O)c1cccnc1 | 1.84% [at 11.4 µM] (inactive) |  |
| COc1cc2c(cc1OC)[C@]13CC[N@+]4(C)CC5=CCO[C@H]6CC(=O)N2[C@@H]1[C@@H]6[C@@H]5C[C@]34O | -6.22% [at 11.4 µM] (inactive) |  |
| C=C[C@H]1CN2CC[C@@H]1C[C@H]2[C@@H](O)c1ccnc2ccccc12 | inactive |  |
| CC[N+](CC)(CC)CCOc1cccc(OCC[N+](CC)(CC)CC)c1OCC[N+](CC)(CC)CC | -12% (inactive) |  |
| O=C(c1cc2cc3ccc(Cl)cc3nc2o1)N1CCC2(CC1)OCCO2 | -14.2% (inactive) |  |
| Cc1ccc(C(=O)C2C(=O)c3ccccc3C2=O)cc1 |  | 2240 nM (active) |
| CC(C)[N+](C)(CCC(C(N)=O)(c1ccccc1)c1ccccc1)C(C)C | -15% [at 25.6 µM] (inactive) |  |
| Cn1c[n+](C)cc1C(O)c1ccccc1 (configuration not stated) | -14.7% (inactive) |  |
| N[C@H](Cc1ccc2oc3cc(=O)c4ccccc4c-3nc2c1)C(=O)O | -13.7% [at 11.4 µM] (inactive) |  |
| NCCc1ccc(S(=O)(=O)O)cc1[N+](=O)[O-] | 8.12% [at 11.4 µM] (inactive) |  |
| C[C@]12CC[C@H](O)C[C@@H]1CC[C@H]1[C@H]2CC[C@]2(C)[C@H](C(=O)CO)CC[C@@H]12 |  | 25100 nM (active) |
| COc1cc2c(cc1OC)[C@@H]1C(=O)c3ccc4c(c3O[C@@H]1CO2)C=CC(C)(C)O4 | -28% (inactive) |  |
| Cc1cc(C)nc(NC2=NCCS2)n1 | -12.5% (inactive) |  |
| CCOC(=O)[C@@H]1[C@@H]2c3ccccc3-c3ccccc3[C@H]2C[C@H]1O | 29.6% [at 11.4 µM] (inactive) |  |
| Cc1cccc(NC(=S)NC2CC3CCCC(C2)N3Cc2cccs2)c1 (configuration not stated) | -10.8% (inactive) |  |
| c1ccc2c(c1)OC[C@@H](C1=NCCN1)O2 |  | inactive and 31.6 µM (active) |
| O=C(O)C(O)(c1ccc(-c2ccccc2)cc1)c1ccc(-c2ccccc2)cc1 |  | 3160 nM (active) |
| Cc1cc(C)c(-n2c(O)c(C=NCCN3CCOCC3)c(=O)[nH]c2=O)c(C)c1 | 49.6% (inactive) |  |
| COc1cc2c(cc1O)C[C@@H]1c3c(cc(O)c(OC)c3-2)CCN1C | -4.78% [at 11.4 µM] (inactive) |  |
| C=CCN1C[C@H](C)N([C@H](c2ccc(C(=O)N(CC)CC)cc2)c2cccc(O)c2)C[C@H]1C |  | 3980 nM (active) |
| Cc1o[nH]c(=O)c1C[C@@H](N)C(=O)O | -14.3% (inactive) |  |

| SMILES | activity, negative = inhibition | AC50 |
| --- | --- | --- |
| Cc1ccccc1-c1cncnc1NCCc1cnc[nH]1 |  | 1000 nM (active) |
| C[Se]C[C@@H](N)C(=O)O | inactive |  |
| O=C1CCCN1CC#CCN1CCCC1 |  | 2000 nM (active) |
| CN=C(NC#N)NCCSCc1nc[nH]c1C | -1.35% (inactive) |  |
| [N-]=[N+]=NCC(=O)c1c[nH]c(=O)[nH]c1=O | -6.58% [at 11.4 µM] (inactive) |  |
| OC(c1ccccc1)(c1ccccc1)C1CCNCC1 | inactive |  |
| O=C(O)[C@H]1[O][Sb][O][C@@H](C(=O)O)C1O (some centres not stated) | 14.9% [at 11.4 µM] (inactive) |  |
| C[As+](C)(c1ccc(Br)c([N+](=O)[O-])c1)c1ccc(Br)c([N+](=O)[O-])c1.O=[N+]([O-])O | 1.81% [at 11.4 µM] (inactive) |  |
| COc1ccc(C(=O)c2c(C)n(CCN3CCOCC3)c3cc(I)ccc23)cc1 | -7.5% (inactive) |  |
| Clc1ccc(C(c2ccc(Cl)cc2)n2cc[n+](C[C@@H](OCc3ccc(Cl)cc3Cl)c3ccc(Cl)cc3Cl)c2)cc1 |  | 31600 nM (active) |
| COc1cc2c3cc1Oc1cc(ccc1O)C[C@@H]1c4c(cc(OC)c(O)c4Oc4cccc(c4)C[C@H]3N(C)CC2)CC[N+]1(C)C | -0.825% [at 25.6 µM] (inactive) |  |
| CC(C)C(=O)N1C2CCC1CC(O)(c1ccc(F)cc1)C2 (configuration not stated) | -8.36% (inactive) |  |
| S=C(Nc1ccc(Cl)cc1)NC1CC2CCCC(C1)N2C1CCCC1 (configuration not stated) | -23.7% (inactive) |  |
| CC(C)CNCCc1ccccn1 | -0.994% [at 11.4 µM] (inactive) |  |
| COc1ccc(CNC(=O)/C=C\c2ccc3[nH]cc(CCN(C)C)c3c2)cc1 | 12.7% (inactive) |  |
| Cc1c([C@@H](C)[C@H]2NC[C@H](C)C[C@@H]2O)ccc2c1C[C@@H]1[C@H]2CC=C2C[C@@H](O)CC[C@@]21C | 2.85% [at 11.4 µM] (inactive) |  |
| CCCCc1nc2ccccc2c(=O)n1-c1ccc(Cl)cc1[N+](=O)[O-] | -8.02% (inactive) |  |
| CC(C)(C)c1o[nH]c(=O)c1C[C@H](N)C(=O)O | 11.8% (inactive) |  |
| O=[N+]([O-])c1ccc2nc(N3CCNCC3)ccc2c1 | -10.6% (inactive) |  |
| CC[C@H](Oc1ccc(Cl)cc1)C(=O)OC1C[C@H]2CC[C@@H](C1)N2C (some centres not stated) |  | 100 nM (active) |
| C[C@]12CC[C@@H]3[C@H](CCC4=CC(=O)CC[C@]43C)[C@]1(O)CC[C@@]2(O)C(=O)CO | -5.6% [at 11.4 µM] (inactive) |  |
| O=C(CCCN1CCC(n2c(=O)[nH]c3ccccc32)CC1)c1ccc(F)cc1 | inactive |  |
| CC(C)CN1CCC2(CC1)CCN(C(=O)Oc1ccccc1)CC2 | -0.61% (inactive) |  |
